TDP1 cell CPT – qHTS for Inhibitors of human tyrosyl-DNA phosphodiesterase 1 (TDP1): qHTS in cells in presence of CPT. Potency, µM (titrated, usually from 46.2 µM), actives largely listed as inhibitors. chicken DT40 Tdp1-/-;hTDP1 cells + 20 nM CPT, ATP luminescence, 48 h. 420,000 compounds, 12% hits; further: nearly all actives have a fitted effect of over 55% in size
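Cell growth measured by CellTiter-Glo luminescence after a minimum 48 h, 37 C compound exposure with 20 nM CPT in Tdp1-knockout DT40 cells stably expressing hTDP1, seeded 400/well; qHTS titration format.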
uPA surface inh – qHTS for Inhibitors of Cell Surface uPA Generation; cell surface uPA generation assay, qHTS; Potency, µM (titrated, usually from 38.3 µM), hits mostly inhibitors; 330,000 compounds, 0.31% hits; active means well fitted inhibition curve with a large enough effect; inconclusive means small, poorly fitted or top-dose-only effect; inactive means no such curve, though single readings can be large or run the other way; tested in mouse RAW 264.7 cells; further: nearly all actives have a fitted effect of over 55% in size
HT1080NT lethal – qHTS for induction of synthetic lethality in tumor cells producing 2HG: qHTS for the HT-1080-NT fibrosarcoma cell line. HT-1080-NT fibrosarcoma viability, CellTiter-Glo ATP luminescence, 48 h. Potency, µM (top dose mostly 46.1 µM), most hits filed as cytotoxic. 360,000 compounds, 1.6% hits;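 further: NT is the 2HG producing partner of a matched IDH1 knockdown line; nearly all actives have a fitted effect of over 55% in size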
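Toxicity toward the 2HG-producing NT line was scored as %Activity, normalised to DMSO and no-cell wells, from CellTiter-Glo luminescence after 48 hours' treatment.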
HT1080 IDH1KD tx – qHTS for induction of synthetic lethality in tumor cells producing 2HG: qHTS for the HT-1080-IDH1KD cell line. 360,000 compounds, 2% hits. HT-1080 IDH1 knockdown viability, ATP luminescence, 48 h. Potency, µM (doses to about 46.1 µM), actives largely listed as cytotoxic. AID 686971, 2013
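Viability of IDH1-knockdown HT-1080 fibrosarcoma cells was assessed by CellTiter-Glo after 48 h at 37 °C with titrated compound; concentration-effect curves were classified by fit quality and response size.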
DT40 TDP1 no CPT – qHTS for Inhibitors of human tyrosyl-DNA phosphodiesterase 1 (TDP1): qHTS in cells in absence of CPT | Potency, µM (series often up to 46.2 µM), hits mostly inhibitors | AID 686978, 2013 | 420,000 compounds, 15% hits | DT40 Tdp1-/- hTDP1 cells, no CPT, ATP luminescence, 48 h; further: nearly all actives have a fitted effect of over 55% in size
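Readout: luminescence from CellTiter-Glo after 30 min in the dark at RT. Cells: DT40 Tdp1-/- with stable hTDP1, 400/well. Exposure: compounds alone, ≥48 hr, 37 °C.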
IL-1B inflam inh – qHTS for Inhibitors of Inflammasome Signaling: IL-1-beta AlphaLISA Primary Screen. THP-1 LPS/ATP IL-1B secretion, AlphaLISA, 16 h; hits give low values. activity change, % at 57.5 µM. 360,000 compounds, 4.7% hits. AID 743279, 2014; in the data active means activity change below about -50%; inconclusive means mostly about -30% to -49%
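Secreted IL-1B measured by AlphaLISA bead assay after 16 h compound exposure of THP-1 cells; compounds (final up to 57.5 uM) added 1 h before LPS (250 ng/mL) and ATP (1.25 mM) stimulation; lower signal means less secretion.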
A number is an active result; . = inactive; ? = inconclusive; / = no result given; [ ] = remark or other dose. A selection: hits, their analogues and other compounds. The true share with any hit is near 19%. Unless noted, the call rests on the fitted dose curve; in most records, active means well fitted curve in the direction sought with a large enough effect; inconclusive means small, poorly fitted or top-dose-only effect, or another doubt; inactive means no such curve, though single readings can be large; an effect the other way counts as inactive or inconclusive.

SMILES	TDP1 cell CPT	uPA surface inh	HT1080NT lethal	HT1080 IDH1KD tx	DT40 TDP1 no CPT	IL-1B inflam inh
COc1cc(OC)cc(C(=O)Nc2ccc(C(=O)Nc3ccccc3OC)cc2)c1	?	.	.	?	?	?
CC(=O)Nc1ccc(Nc2ncnc3c2c(-c2ccccc2)cn3-c2ccccc2)cc1	16µM	/	/	/	18µM	/
COc1cc2c(cc1OC)C(C)N(C(=O)c1ccc(Br)o1)CC2 (configuration not stated)	?	.	.	.	16.4µM	.
N#Cc1c(NCc2ccccc2)ccnc1NCc1cccnc1	23.1µM	.	.	.	8.2µM	?
Cc1ccc(NS(=O)(=O)c2c(C)[nH]c(C)c2C(=O)N2CCCCC2)cc1F	?	.	.	.	.	.
CCCCn1c(SCCN2CCCCC2)nc2c1c(=O)n(C)c(=O)n2C	.	/	.	.	.	.
CCCCCCCNC(=O)C1(CC2CC(c3cccc(Br)c3)=NO2)CCN(C(=O)C2CCCC2)CC1 (configuration not stated)	21µM	.	.	.	?	.
N#Cc1c(N)n(CCOC(=O)c2cccc(Br)c2)c2nc3ccccc3nc12	.	.	.	.	?	.
CC1CN(S(=O)(=O)c2cccc(C(=O)N=c3sccn3C)c2)CC(C)O1 (configuration not stated)	18µM	.	.	.	?	.
COc1ccccc1C(=O)Nc1ccc2nc(SCC(=O)N3CCCC3)sc2c1	?	/	/	/	4.11µM	/
COc1cc(-c2cc(NC(C)=O)c3ncc(-c4ccc(F)cc4)n3c2)cc(OC)c1OC	?	/	.	?	15µM	/
O=C(CN1C(=O)NC(Cc2c[nH]c3ccccc23)C1=O)Nc1ccc(F)c(F)c1F (configuration not stated)	.	.	.	.	?	.
CN(C)CCCNc1ncnc2c1cnn2Cc1ccccc1Cl	.	.	.	.	.	.
COc1ccccc1N1CCN(C2CCCC(C)C2)CC1 (configuration not stated)	.	.	.	.	.	.
CN(C)S(=O)(=O)c1cccc(NC(=S)NC(=O)C2CCCCC2)c1	?	.	.	.	18µM	.
CC(=O)NC(c1ccc([N+](=O)[O-])cc1)c1c(O)ccc2ccccc12 (configuration not stated)	.	.	.	?	?	.
COc1cc(OC)cc(-c2nnc(SCc3cccnc3)o2)c1	26µM	.	.	.	.	.
C=NCc1cc2c(OC[C@@H](O)CNC(C)(C)C)cccc2[nH]1	.	/	/	/	.	/
O=C(CCc1ccccc1)Nc1ccc(F)c([N+](=O)[O-])c1	.	.	.	.	.	-94
CCOc1ccccc1C(=O)N1CCN(c2cccc(Cl)c2)CC1	0.037µM	/	0.25µM	0.11µM	0.16µM	.
COc1ccc(Nc2ncc3c(n2)CCN(Cc2cc(Br)cs2)C3)c(OC)c1	18µM	/	/	/	15µM	/
Cc1ccc2cc(CN(Cc3nnnn3C3CCCCC3)CC3CCCO3)c(=O)[nH]c2c1 (configuration not stated)	15µM	.	.	?	16µM	.
COc1ccc(CN(C)C[C@@H]2OCc3cnnn3CCCC(=O)N([C@@H](C)CO)C[C@H]2C)cc1	.	/	.	.	.	.
COc1cc(/C=C(\C#N)c2nc(-c3cc4ccccc4oc3=O)cs2)ccc1O	18µM	.	.	.	18µM	.
CCC(C(=O)Nc1ccccc1)n1nc(-c2cc(C)ccc2C)ccc1=O (configuration not stated)	?	/	/	/	.	/
SMILES	TDP1 cell CPT	uPA surface inh	HT1080NT lethal	HT1080 IDH1KD tx	DT40 TDP1 no CPT	IL-1B inflam inh
CC(=O)c1ccc(-c2ccc([C@H]3[C@@H]4C=CCC[C@@]4(C)C(=O)N3Cc3ccccc3)c(F)c2)cc1	21µM	?	?	?	16µM	.
Cc1ccc(-c2nc3c(cnn3-c3ccccc3)c(=O)n2-c2cccc(Cl)c2)cc1	23.1µM	/	/	/	13µM	/
O=c1c(CCc2ccccc2)nc2cnc(N3CCOCC3)nc2n1Cc1ccc(F)cc1	.	/	/	/	.	/
CC(C)C(=O)Nc1nc2cc3c(cc2s1)OCCO3	21µM	.	.	.	15µM	.
COc1ccc(O)c(C(=O)c2cnc3c(c2)CN(C)C(=O)N3)c1	18µM	?	.	.	18µM	.
CC(=O)c1ccc(NC(=O)/C=C/c2ccc(C)cc2)cc1	.	.	.	.	.	?
O=C(O)/C=C/C(=O)N(CC1CCCO1)C1CC(=O)N(c2c(Cl)cccc2Cl)C1=O (configuration not stated)	.	.	.	.	.	.
CCCNc1ncnc2c1cnn2C1CCCCO1 (configuration not stated)	.	.	.	.	.	.
CCc1nc2ccc(C(=O)Nc3cc(-c4ccccc4)ccc3OC)cn2c1N(C)CCCc1ccccc1	?	/	?	?	?	.
N#Cc1ccc(NC(=O)Cn2c3[n+](c4ccc(C(F)(F)F)cc42)CCCCC3)cc1	?	.	.	.	?	.
CNS(=O)(=O)c1cc(-c2nnc(Nc3cc(C)ccc3C)c3ccccc23)ccc1C	21µM	/	/	/	21µM	/
CC(C)CNC(=O)c1cn(C2CCN(Cc3nc4ccccc4s3)CC2)nn1	.	/	/	/	.	/
O=C(NC(Cc1ccccc1)C(=O)O)/C(=C/c1ccc(Br)cc1)NC(=O)c1ccc(Br)o1 (configuration not stated)	.	.	.	.	.	.
Cc1ccc(O)c(-c2cc(-c3ccccc3[N+](=O)[O-])[nH]n2)c1	.	.	.	.	.	-86.7
C[C@@H]1CN([C@H](C)CO)C(=O)c2cc(Br)cnc2O[C@@H]1CN(C)C(=O)Nc1ccccc1	.	/	.	.	.	.
CC(C)CC(C)NNC(=O)c1cc2ccccc2[nH]1 (configuration not stated)	.	.	.	.	.	.
CC(C)OCCCN1C(=O)c2[nH]nc(-c3ccccc3O)c2C1c1ccc(OCc2ccccc2)cc1 (configuration not stated)	15µM	/	/	/	12µM	/
O=C(N1CCOCC1)C12OC3CC(CC(C3)O1)O2	.	/	.	.	.	.

From PubChem
